Screening data as filed in PubChem.
Pf growth 48h: inhibits P. falciparum growth in the first generation, 48 h; P. falciparum luciferase growth in erythrocytes, 48 h; Potency, µM (series often up to 28.7 µM), for the others: at the highest dose activity change, negative = inhibition, hits mostly inhibitors; 5.9% of 310,000 active; AID 504832; also: potency is read from the fitted curve at half-maximal effect; % is scaled to controls: 0 for no effect and ±100 for the full control effect
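In quantitative HTS format, infected erythrocytes bearing luciferase-reporter parasites were treated for a single generation at 37 C. Luminescence after adding detection reagent served as the growth measure.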
Pf growth 96h: P. falciparum growth inhibition at 96 hour, primary screen for plastid delayed-death inhibitors; P. falciparum luciferase reporter growth, 96 h; Potency, µM (titrated, usually from 28.7 µM), without a hit: at the highest dose activity change, negative = inhibition, actives largely listed as inhibitors; 6.9% of 320,000 active; also: potency is read from the fitted curve at half-maximal effect; % is scaled to controls: 0 for no effect and ±100 for the full control effect
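Parasite growth measured via integrated firefly luciferase reporter in P. falciparum. Infected erythrocytes at 2% hematocrit, 0.05% parasitemia final were treated 96 hours at 37 C under 5% CO2, and luminescence was read.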
HCV inh: inhibitors of hepatitis C virus infection; Huh7.5.1 HCVcc-Cre infection, luciferase reporter, 44 h; Potency, µM (top dose mostly 41.8 µM), inactives show at the highest dose activity change, negative = inhibition, most hits filed as inhibitors; 3.4% of 340,000 active; AID 651820; also: potency is read from the fitted curve at half-maximal effect; % is scaled to controls: 0 for no effect and ±100 for the full control effect
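Infectious HCVcc-Cre (~0.5 moi) was added to cells just after compound, with cells seeded 4 h earlier at 1,000 per well. Luciferase activity after 44 h culture reported infection; substrate was incubated 15 min at room temperature before reading.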
Sm TGR inh: blocks Schistosoma mansoni thioredoxin glutathione reductase; Q962Y6; purified TGR, DTNB reduction, TNB absorbance 405 nm; Potency, µM (doses to about 114 µM), for inactives: top-dose activity change, negative = inhibition, actives largely listed as inhibitors; 3% of 360,000 active; AID 485364; also: potency is read from the fitted curve at half-maximal effect; % is scaled to controls: 0 for no effect and ±100 for the full control effect; nearly all actives have a fitted effect of over 60% in size
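First, TGR (20 nM dispensed) and NADPH were mixed with compound. Second, a 15 min room-temperature incubation followed. Third, further NADPH and then DTNB were added to start the reaction. Finally, TNB absorbance was monitored kinetically.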
SARS PLpro yeast: blocks SARS-CoV papain-like protease in a yeast assay; S. cerevisiae expressing SARS-CoV PLpro, growth rescue; Potency, µM (titrated, usually from 32.9 µM), without a hit: at the top dose activity, positive = growth rescue, hits mostly activators; 0.19% of 330,000 active; AID 485353; calls by dose curve; also: potency is read from the fitted curve at half-maximal effect; 0% is about no effect; nearly all actives have a fitted effect of over 55% in size
HCMV antiviral: blocks human cytomegalovirus replication. 4.5% of 410,000 active. activity change, negative = inhibition, % at 57.5 µM. HFF cells, HCMV-luciferase reporter, 72 h; stronger effect = lower value. AID 1259415; in the data active = activity change below about -60%; inconclusive = no clear call, values can overlap the other calls; inactive = above about -39%; also: % is scaled to controls: 0 for no effect and ±100 for the full control effect
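Human foreskin fibroblasts infected with luciferase-reporter HCMV at MOI 1 PFU/cell, compounds at two doses. Luciferase measured 72 h post infection; normalized to buffer-only basal and Salinomycin (10uM) controls.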
* hit, by the source's call; u = inconclusive; x = no result given; [ ] = another dose, or the depositor's remark. Compounds with a hit are over-represented: about 15% of the library has one in this group of screens. Unless noted, calls follow the shape of the dose curve; as a rule, active = well fitted curve in the direction sought with a large enough effect; inconclusive = small, poorly fitted or top-dose-only effect, or another doubt; inactive = no such curve, though single readings can be large; an effect the other way counts as inactive or inconclusive.

SMILES | Pf growth 48h | Pf growth 96h | HCV inh | Sm TGR inh | SARS PLpro yeast | HCMV antiviral
CC(C)Cc1ccc(CN2CCCC(NC(=O)Cn3cnnn3)C2)cc1 (centres undefined) | -7.3% | u | -6.8% | 0.6% | 10.7% | 1.3
COc1ccccc1CCNC1CCC(C(C)(C)C)CC1 (centres undefined) | 2.33µM* | 2.62µM* | u | -0.2% | -3.3% | -10.5
CN(C(=O)COC(=O)CCc1c[nH]c2ccccc12)c1ccccc1 | u | -1.2% | 18.3% | -18.7% | 0.7% | -6.4
CC(C)CNc1nnnc2c1sc1nc(N3CCOCC3)c3c(c12)CCCC3 | 1.65µM* | 1.31µM* | 4.3% | 16.4% | -0.7% | u
CCCCN(C)c1nc2c(S(=O)(=O)c3ccc(CC)cc3)nnn2c2ccc(Cl)cc12 | x | x | x | 5.8% | x | 4.3
CC1CCN(S(=O)(=O)c2ccc(NC(=O)c3ccccc3F)cc2)CC1 | u | 12.7% | u | 4.6% | -0.2% | -61.9*
O=C(NC(NNc1ccc([N+](=O)[O-])cc1)(C(F)(F)F)C(F)(F)F)c1ccc(F)cc1 | 0.1% | 14.5% | u | 31.6µM* | -52.6% | 14.8
Brc1ccc(N/N=C(/N=Nc2nn[nH]n2)c2ccccc2)cc1 | 3.29µM* | 1.85µM* | 5.62µM* | -0.1% | u | -99.6*
COc1ccc2oc(C(=O)Nc3nc(C)cs3)c(C)c2c1 | 72.0% | 62.9% | u | 1.5% | -4.4% | 0.0
CC1(C)CC(=O)C2=C(C1)OC(N)=C(C#N)C2CCc1ccccc1 (centres undefined) | 5.3% | u | 15.1% | -30.0% | 19.7% | -2.9
COc1cc2c(cc1NC(=O)C1CCCO1)oc1ccccc12 (centres undefined) | 150.1% | x | 7.94µM* | -4.7% | -17.6% | 42.7
O=C(CNS(=O)(=O)c1cccc(C(F)(F)F)c1)NC1CCCCCC1 | x | x | -3.3% | x | 1.5% | u
O=C1c2cccc3cccc(c23)C(=O)N1CCN1CCN(CC(O)COCc2ccc(Cl)cc2)CC1 (centres undefined) | u | u | 11.2µM* | -1.8% | -26.0% | -79.2*
COC(=O)c1ccccc1SC1CC(=O)N(c2ccccc2)C1=O (centres undefined) | -22.4% | 11.7µM* | -4.0% | 50.1µM* | -13.7% | -8.9
CC(Oc1ccc(F)cc1)C(=O)N(CCC1=CCCCC1)c1c(N)n(Cc2ccccc2)c(=O)[nH]c1=O (centres undefined) | u | 9.28µM* | u | 1.7% | -2.6% | -35.1
CCC1(CC)NC(=O)N(CC(=O)Nc2sc3c(c2C(N)=O)CCC3)C1=O | -26.3% | -15.8% | u | 44.7µM* | 7.1% | -13.0
COc1ccc(NC(=O)CN2CCc3ccccc3C2)c([N+](=O)[O-])c1 | 13.3% | 236.4% | u | -13.0% | 1.2% | 0.7
Cc1ccccc1CS(=O)(=O)c1ncc(Cl)c(C(=O)Nc2ccc(F)cc2)n1 | 5.9% | 1.1% | -21.2% | 3.55µM* | -13.5% | -98.1*
COc1ccc2oc(-c3ccccc3)c(C(=O)N(C)C)c2c1 | -13.1% | 5.7% | -16.0% | 0.0% | -6.4% | -16.4
CCOC(=O)N1CCC(NCCNC(=O)c2ccc(F)c(F)c2)CC1 | 10.4% | 48.9% | 15.7% | 6.3% | 2.0% | -4.0
COC(CNC(=O)C(=O)NCC1CCCN1S(=O)(=O)c1cccs1)OC (centres undefined) | -20.3% | 1.5% | -1.5% | -6.5% | 2.5% | -24.0
COc1cccc(CNc2nc3cc(-c4ccc(C)cc4)sc3c(=O)n2C)c1OC | x | x | x | x | x | 2.2
CC1(C)CC2(CCO1)OC(=O)CC2C(=O)Nc1cccc2ccccc12 (centres undefined) | x | 201.2% | -4.2% | -14.6% | 4.2% | 13.1
COc1ccc(C2CC(=O)C(C(c3ccc(O)cc3)C3C(=O)CC(c4ccc(OC)cc4)CC3=O)C(=O)C2)cc1 (centres undefined) | u | u | x | u | 5.7% | x
Cc1cc(N/N=C/c2ccc([N+](=O)[O-])o2)nc2ccccc12 | 4.65µM* | 5.86µM* | 10µM* | -6.8% | -25.5% | -78.9*
SMILES | Pf growth 48h | Pf growth 96h | HCV inh | Sm TGR inh | SARS PLpro yeast | HCMV antiviral
Cc1ccccc1C(=O)OCc1cnc(Cl)s1 | 20.3% | 21.8% | 2.2% | 8.5% | -0.2% | -18.6
CCC(C)n1c(SCC(=O)Nc2cc(C(C)(C)C)nn2-c2ccccc2)nc2ccccc2c1=O (centres undefined) | 10.4µM* | 5.86µM* | u | 0.1% | 5.8% | -22.5
CCOc1cc(CN2CCN(c3cccc(C(F)(F)F)c3)CC2)ccc1OC | x | u | -24.5% | 0.0% | -10.7% | 30.7
CCCCC[C@]12Cc3ccccc3C(O1)C1=C(CC(C)(C)CC1=O)O2 | 34.1%[5.75 µM] | u | x | -9.7%[22.9 µM] | -8.7%[6.58 µM] | x
CC(C)CNc1nc(N)c([N+](=O)[O-])c(NCC2CCCO2)n1 (centres undefined) | u | 11.7µM* | 11.9% | -3.3% | -4.4% | 16.0
CC(=O)c1ccc(N2CCN(C(=S)Nc3ccc(Oc4ccccc4)cc3)CC2)cc1 | -18.7% | u | 4.47µM* | -3.1% | 0.6% | -62.9*
CCOC(=O)c1cc2c(c(-c3ccccc3)n1)[C@H](CCO)N(S(=O)(=O)C(C)(C)C)C2 | x | x | 0.6% | x | x | -0.4
CCCNC(=S)Nc1ccc2nc(-c3ccccn3)c(-c3ccccn3)nc2c1 | u | u | -8.5% | 12.6µM* | 9.2% | -21.0
COc1ccc(CC(=O)NC2CC(=O)N(c3ccc4c(c3)OCCO4)C2)cc1 (centres undefined) | x | x | x | -1.5% | x | 11.8
COc1ccc(-n2c(SC)nnc2-c2c[nH]c3ccccc23)cc1 | x | u | 4.1% | -27.4% | 4.0% | -3.2
Cn1cc(C(=O)c2ccc(Cl)cc2Cl)cc1C(=O)N/N=C(\N)COc1cccc(C(F)(F)F)c1 | u | x | u | 9.7% | -1.6% | u
NC(=S)N/N=C/c1ccc(-c2ccc([N+](=O)[O-])cc2)o1 | u | 18.8% | u | 28.2µM* | -1.2% | 21.6
O=C(Nc1ccc2c(c1)OCO2)C1CCN(C(=O)c2ccc([N+](=O)[O-])cc2)CC1 | -15.5% | -12.5% | 1.1% | x | -1.1% | 5.1
O=C(COC(=O)CNC(=O)c1ccccc1)NC12CC3CC(CC(C3)C1)C2 | x | x | x | x | x | -7.9
COc1ccccc1NS(=O)(=O)c1cc(NC(=O)Nc2cccc(C)c2)ccc1N1CCCCC1 | 3.7µM* | 3.7µM* | u | -1.4% | 18.2% | 1.8
Cc1ccc(S(=O)(=O)N2CCOC2CNC(=O)C(=O)NCCN2CCOCC2)cc1 (centres undefined) | 104.5% | 16.1% | 25.9% | 9.7% | -1.1% | u
O=c1c2sc3nc(N4CCOCC4)c4c(c3c2ncn1C(c1ccccc1)c1ccccc1)CCCC4 | x | x | 2.0% | x | x | -37.6
CN(C)c1nc(NC(C)(C)C)nc(SCC(=O)Nc2ccccc2)n1 | 14.7µM* | -4.2% | u | -28.9% | -1.6% | -37.3
COc1ccc(COc2cc(-c3cccc(OC)c3)nc3ccc(NC(=O)c4ccc(OC)cc4)cc23)cc1 | 13.1µM* | 4.65µM* | 7.08µM* | 3.5% | 4.5% | -81.4*
Cc1ccc(CSCC(=O)N(C)CC(=O)Nc2c(Cl)cccc2Cl)cc1 | 10.4µM* | u | 0.1% | -3.0% | -2.6% | -12.4
